Each structure is given as a SMILES string. The campaign covered roughly 220,000 compounds. About 240 (0.11%) were called active.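 How the source made its calls: active means inhibition of 50% or more in the single-dose primary screen; inactive means inhibition below 50%.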 For the sample, actives were picked, then their nearest neighbours and some compounds at random.

For orientation: inhibition means the change of the read-out against control, counted positive when it falls.

The assay relates to hexokinase 1 [Trypanosoma brucei]. Nature of the assay: Trypanosoma brucei hexokinase 1 inhibitors, primary screen, biochemical, G6PDH-coupled NADH absorbance, MLSCN library (AID 1430). The conditions noted are these: recombinant TbHK1, G6PDH-coupled NADH A340; at 10 µM; active compounds read high.
For `Fc1ccc(/C=N/Nc2nc(-c3cccnc3)nc3ccccc23)cc1`, the inhibition is -55.8% (inactive).

As for `CC(C)COC(=O)n1c(=O)oc2ccc(S(=O)(=O)N3CCCCC3)cc21`, the inhibition was -6.57% (inactive).

In the case of `COc1ccc(/C=C/C(=O)Nc2c(C)nn(C)c2C)cc1COc1ccc(Br)cc1`, the inhibition was -11.6% (inactive).

`CC(=O)c1ccc(S(=O)(=O)Nc2ccc(C(=O)NCC(c3ccccc3)N(C)C)cc2)cc1` (centres undefined): the inhibition was -5.8% (inactive).

As for `OC(CN1C2=NCCCN2c2ccccc21)c1ccc(Br)cc1` (centres undefined), the inhibition is -1.72% (inactive).

On to `Cc1ccc(C)c(Cn2nnc3c(=O)[nH]c(C(=O)Nc4ccc(F)cc4)nc32)c1`, for which the inhibition is 1.66% (inactive).

Regarding `CCN(C(=O)CN1CCN(Cc2ccccc2)CC1)c1c(N)n(Cc2ccccc2)c(=O)[nH]c1=O`, the inhibition is 4.79% (inactive).

`O=C(/C=C\c1ccc2c(c1)OCO2)NC1(C(=O)Nc2ccc3c(c2)OCCO3)CCCCC1`: the inhibition is -15.6% (inactive).

With `O=C(c1ccc2ccccc2n1)N1CCN(c2ccccc2Cl)CC1`, the inhibition was -6.88% (inactive).

As for `CCOC(=O)/C(=N\Nc1ccccc1Cl)N(C)C1CCS(=O)(=O)C1` (centres undefined), the inhibition is -29.3% (inactive).

Consider `Cn1nc(C(F)(F)F)cc1-c1ccc(/C=C(\C#N)C(=O)c2cccc(C(F)(F)F)c2)s1`, for which the inhibition was 20.2% (inactive).

In the case of `COc1ccc(/C=N/S(=O)(=O)c2ccccc2)cc1OC`, the inhibition was -6.73% (inactive).

For `C=CCn1c(COc2ccc(F)cc2)nnc1SCC(=O)Nc1cccc(S(N)(=O)=O)c1`, the inhibition is -3.84% (inactive).

For `CC1(C)CC(=O)C=C(NCCCNC2CCCCC2)C1`, the inhibition was 58.6% (active).

With `O=S(=O)(NCc1ccco1)c1cnc(Cl)c(Cl)c1`, the inhibition was 8.75% (inactive).

With `CC/C(=N\NC(=S)NC(C)C)c1ccc(OC(F)F)cc1`, the inhibition was 10.1% (inactive).

On to `C=C(C)C(=O)Nc1cccc(C2=NOC3(C2)C[C@H](C(N)=O)N(C(=O)C(c2ccccc2)c2ccccc2)C3)c1` (some centres undefined), for which the inhibition is 7.7% (inactive).

On to `CSc1nnnn1-c1c(C)cc(C)cc1C`, for which the inhibition is -0.934% (inactive).

With `COCCNc1cc(NCCOC)c([N+](=O)[O-])cc1[N+](=O)[O-]`, the inhibition was -26.9% (inactive).

Turning to `CCNC(=O)CC1C(=O)N(c2ccc(F)cc2)C(=O)N1Cc1cccs1` (centres undefined), the inhibition was -6.58% (inactive).

`CCCCN(C(=O)c1ccc(OC(F)(F)F)cc1)c1c(N)n(CCC)c(=O)[nH]c1=O`: the inhibition is 2.61% (inactive).

As to `COc1cc(Cl)c(C)cc1NC(=O)[C@@H]1CCCN1C(=O)c1cccs1`, the inhibition was -2.99% (inactive).

With `O=C(O)C(c1ccccc1)C1(O)CCCCC1` (centres undefined), the inhibition was -7.32% (inactive).

Consider `CCOC(=O)CSC1=N/C(=C/c2ccc(-n3cncn3)cc2)C(=O)N1C(C)=O`, for which the inhibition is -7.02% (inactive).

For the compound `COc1ccc(/C=N/NS(=O)(=O)c2ccc(NC(C)=O)cc2)cc1`, the inhibition is -17.4% (inactive).

In the case of `COc1ccc(OCC(O)CNC(=O)Nc2ccc(Cl)cc2)cc1` (centres undefined), the inhibition is 2.73% (inactive).

Take `CN(C)CCCO/N=C(\c1ccccc1)c1ccncc1`: the inhibition is -6.34% (inactive).

As for `COc1ccc(NC(=O)c2cc3nc(-c4ccccc4)cc(C)n3n2)cc1OC`, the inhibition is -16.7% (inactive).

For the compound `Cc1ccc(NC(=O)Cn2c(=O)n(CCC(=O)NC3CCN(Cc4ccccc4)CC3)c(=O)c3ccccc32)cc1`, the inhibition was 1.82% (inactive).

For `C/C(=N/Nc1ccc(Cl)cc1)c1cnnc(-c2ccccc2)n1`, the inhibition is -3.6% (inactive).

With `COc1ccc(C(C(=O)NC(C)(C)C)N(C(=O)Cn2nnc3ccccc32)c2ccc(C(C)=O)cc2)cc1O` (centres undefined), the inhibition is -2.52% (inactive).

As for `Cc1cccc(OC(=O)c2sc3ncn(C)c(=O)c3c2C)c1`, the inhibition is 2% (inactive).

On to `Cc1onc(C(=O)NCc2ccc(F)cc2)c1[N+](=O)[O-]`, for which the inhibition was -2.07% (inactive).

In the case of `COc1ccccc1NC(=O)C1CCCN(c2cc(C)nc3ncnn23)C1` (centres undefined), the inhibition was -1.1% (inactive).

On to `COc1cccc(/C=N/Nc2cc(C)nc(-c3ccccc3O)n2)c1O`, for which the inhibition was -40% (inactive).

For `CCOC(=O)N1CCC(C(N)=O)CC1`, the inhibition was 4.5% (inactive).

Consider `Cc1cc(OC(=O)c2ccccc2)c([N+](=O)[O-])c(=O)[nH]1`, for which the inhibition is -5.67% (inactive).

Consider `Cc1ccc(Cl)c(OCC(=O)NN2CCN(C)CC2)c1`, for which the inhibition was -3.39% (inactive).

For the compound `CC1CCN(S(=O)(=O)c2ccc(S(=O)(=O)NCc3cccnc3)cc2)CC1`, the inhibition is 0.223% (inactive).

On to `Cc1nc2nc[nH]n2c(=O)c1C/C=C/c1ccccc1`, for which the inhibition is -2.13% (inactive).

`CC1CCCN(C(=O)c2ccc3c(c2)C(=O)N(CCC2=CCCCC2)C3=O)C1` (centres undefined): the inhibition was 9.11% (inactive).

As for `Cc1ccc(SC(=O)COc2ccc(C)c(C)c2)cc1`, the inhibition was 7.35% (inactive).

In the case of `COCCNC(=O)c1ccc(-n2c(SCc3cccnc3)nc3ccccc3c2=O)cc1`, the inhibition was -6.28% (inactive).

As for `O=C(Cn1cnc([N+](=O)[O-])n1)NCCc1ccccc1`, the inhibition was -4.47% (inactive).

Take `N#Cc1c(N)nc2c(c1N)CC(C(F)(F)F)O2` (centres undefined): the inhibition is 4.59% (inactive).

For the compound `Cc1ccccc1NC(=S)N(CCCN1CCOCC1)Cc1cccs1`, the inhibition is 25.4% (inactive).

As for `C/C(CC1CC(C)(C)OC1=O)=N/Nc1nc(-c2ccccc2)cs1` (centres undefined), the inhibition is -4.91% (inactive).

Turning to `COC(=O)C(C(=O)Nc1cccc(C)n1)C1CCCCCC1` (centres undefined), the inhibition was 5.11% (inactive).

As for `O=C(NC(=S)Nc1cc(C(F)(F)F)ccc1N1CCOCC1)c1ccc(-c2cccc(Cl)c2)o1`, the inhibition is -33.5% (inactive).

With `Cc1ccc(NC(=O)Nc2cc(-c3ccccc3)nn2C)cc1Cl`, the inhibition was -21.8% (inactive).

`COc1cccc(/C=N/Nc2ncc(C(F)(F)F)cc2Cl)c1O`: the inhibition is 73.5% (active).

On to `COc1ccc(CC(=O)NCc2nnc(SCC(=O)Nc3nccs3)n2C)cc1`, for which the inhibition is -2.5% (inactive).

Turning to `O=C1/C(=C\Nc2ccccc2)CCN1c1ncccn1`, the inhibition is -65.9% (inactive).

On to `Cc1cc(=O)oc(C)c1C(=O)NC1CC(C)(C)NC(C)(C)C1`, for which the inhibition is -4.42% (inactive).

For the compound `Cc1cc(C(=O)N/N=C/c2cc([N+](=O)[O-])cc(C)c2O)n[nH]1`, the inhibition is 1.39% (inactive).

For `Cc1ccc2[nH]c(C)c(CCNC(=O)NC3CCCCC3)c2c1`, the inhibition is -1.75% (inactive).

With `N#Cc1ccc(Oc2ccc(C(F)(F)F)cc2NC(=O)c2ccc(F)cc2)cc1`, the inhibition is -2.47% (inactive).

Take `CC1(C)CC(=O)C=C(NCCN2CCNCC2)C1`: the inhibition was -12.2% (inactive).

Turning to `COc1ccc(C(=O)NC2(C(F)(F)F)NC(=O)N(CCCc3ccccc3)C2=O)c(OC)c1OC` (centres undefined), the inhibition was -4.23% (inactive).

`Cc1ccc(S(=O)(=O)N(C)C)cc1NC(=O)/C=C/c1cccs1`: the inhibition was 5.08% (inactive).

In the case of `Cc1ccc(-n2nc(N)c3c(=O)oc(N(C)C)nc32)cc1`, the inhibition was 0.228% (inactive).

`O=C(O)c1ccc(N=NN2CCOCC2)cc1`: the inhibition was 11.7% (inactive).

Consider `O=C(c1ccncc1)c1ccc([N+](=O)[O-])cc1`, for which the inhibition was -1.97% (inactive).

Regarding `C/C(=N\Nc1cccc(C(=O)O)c1)c1ccc2c(c1)Nc1ccccc1S2`, the inhibition is -4.39% (inactive).

As to `O=C(NCCN1CCOCC1)c1cc(Sc2cccc(Cl)c2)nc2ccccc12`, the inhibition is -12.6% (inactive).

With `O=C(Nc1ccc(N2C(=O)c3cccc4cccc(c34)C2=O)cc1)c1ccc(N2CCCCC2)c([N+](=O)[O-])c1`, the inhibition was -9.23% (inactive).

On to `Cc1cc(C)n2nc(C(=O)N(C)C(c3ccccc3)c3ccccc3)nc2n1`, for which the inhibition was 1.27% (inactive).

With `O=C(NCCc1ccccc1)C1CCC(Cn2c(=O)c3ccccc3n(Cc3cccnc3)c2=O)CC1` (centres undefined), the inhibition is -9.56% (inactive).

For `C=CCN1C=C2C(=O)C(C)(OC(=O)CCc3ccccc3)C(=O)C=C2C=C1c1ccc(C#N)cc1` (centres undefined), the inhibition is -9.51% (inactive).

For the compound `CCOc1ccccc1C(=O)NC1CC2CCCC(C1)N2Cc1ccccc1` (centres undefined), the inhibition was 3.91% (inactive).

As to `COc1cc(/C=C2\SC(=S)N(Nc3ncc(C(F)(F)F)cc3Cl)C2=O)cc(OC)c1OC`, the inhibition was -3.09% (inactive).

Turning to `COC(=O)Nc1ccc(S(=O)(=O)N2CCN(CCN3C(=O)C4C5C=CC(C5)C4C3=O)CC2)cc1` (centres undefined), the inhibition was 1% (inactive).

For `COc1ccc(OC)c(NC(=O)N[C@H](Cc2ccccc2)C(=O)NN)c1`, the inhibition was -2.36% (inactive).

For `O=C(CCc1[nH]c2ccccc2c1Sc1ccccc1)N(CCO)CCO`, the inhibition was 19.8% (inactive).

In the case of `Cc1ccc(Oc2nc(-c3ccccn3)nc3ccccc23)cc1`, the inhibition is -12.7% (inactive).

Turning to `O=C(c1ccc(N2CCOCC2)c([N+](=O)[O-])c1)N1CCN(S(=O)(=O)c2cccs2)CC1`, the inhibition is -0.582% (inactive).

`C/C(=N/NC(=O)CSc1ccccn1)c1ccc([N+](=O)[O-])cc1`: the inhibition was -9.77% (inactive).

For the compound `CCCc1nc(-c2cc3cc(C)ccc3[nH]c2=O)no1`, the inhibition was -10.1% (inactive).

Turning to `CCC(CC)C(=O)N1CCN(c2cccc(C)c2C)CC1`, the inhibition was -4.04% (inactive).

In the case of `COc1cc(NC(=O)COC(=O)c2cnc(C)cn2)c(C)cc1[N+](=O)[O-]`, the inhibition is -6.37% (inactive).

For the compound `O=C(NNC(=O)c1csc(-c2cccnc2)n1)Nc1ccc(Cl)cc1`, the inhibition was 1.85% (inactive).

For the compound `O=S(=O)(NC1CCCCC1)c1ccc(F)c2ccccc12`, the inhibition is 2.7% (inactive).

Regarding `C#CCOCCOCCOCCNc1nc(N2CCN(C(=O)[C@H](CCC(=O)O)n3cc(C(N)CO)nn3)CC2)nc(N2CCN(C(=O)[C@H](Cc3ccc(O)cc3)n3cc(C(N)[C@H](C)CC)nn3)CC2)n1` (some centres undefined), the inhibition was -6.04% (inactive).

For `N#C/C(C(=S)Nc1ccccc1)=C1/NN=C(N2CCOCC2)N1c1ccccc1`, the inhibition was -22% (inactive).

For the compound `OCCCNC(c1ccccc1)c1ccc(O)cc1` (centres undefined), the inhibition was 0.734% (inactive).

Consider `O=C(O)COc1ccc(/C=N/O)cc1Br`, for which the inhibition is 6.57% (inactive).

As to `Cc1ccc(S(=O)(=O)NC(=O)Nc2nc(-c3ccc(F)c(F)c3)cs2)cc1`, the inhibition is -8.79% (inactive).

`CCOC(=O)C1CCN(C(=O)C2(NC(=O)Nc3cccc(F)c3)CCCCC2)CC1`: the inhibition was -1.28% (inactive).

Regarding `COC(=O)c1nc(NC(=O)c2ccc(C(C)(C)C)cc2)n[nH]1`, the inhibition is -1.14% (inactive).

Consider `Cc1ccc(C2=N/C(=C\c3ccc(OS(=O)(=O)c4ccc(C)cc4)cc3)C(=O)O2)cc1`, for which the inhibition was 2.44% (inactive).

With `CC(C)[C@H](NC(=O)c1ccc(F)cc1)C(=O)OCC(=O)NC(=O)c1cccn1C`, the inhibition was -0.221% (inactive).

`CN(C)c1ccc(C=C2C(=O)OC3(CCCC3)OC2=O)cc1`: the inhibition was -24.4% (inactive).

For `O=[N+]([O-])c1cc(S(=O)(=O)N2CCCC2)ccc1NN=C1CCCC1`, the inhibition is 36.1% (inactive).

Consider `CC1(C)CC(=O)C=C(NCCCN2CCCC2=O)C1`, for which the inhibition is 0.498% (inactive).

The values above are taken from PubChem BioAssay AID1430 (University of Pittsburgh Molecular Library Screening Center, 2008).
